Screening results deposited in PubChem BioAssay by several laboratories.
hDAT+cocaine – changed human dopamine transporter uptake under cocaine IC80; Q01959; LLC-PK1 hDAT cells, [14C]-dopamine uptake with cocaine IC80; actives deviate in either direction; B-score at 10 µM; 110,000 compounds, 1.3% hits;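 active = Z score or B-score, a plate-position-corrected score, falls beyond the plate's 99.7% confidence bounds, in either direction; inactive = both scores lie inside the 99.7% bounds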
CYP2C19 activ – activators of human cytochrome P450 2C19 | recombinant CYP2C19, luciferin-H EGE luminescence; stronger effect = higher value; 0 = fully inhibited enzyme, 1 = untreated enzyme | activation factor at 5 µM | 96,000 tested, under 10 active;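 active = activation factor of at least 2 at 5 µM in the primary screen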
CYP2C19 inhib – human CYP2C19 inhibition. CYP2C19 Supersomes, luciferin-H EGE luminescence, 30 min. inhibition, % at 5 µM. 96,000 compounds, 21% hits. AID 778;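 active = CYP2C19 inhibition above a set limit at 5 µM in the primary screen, cut at about 50% in these data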
D1 mod – allosteric modulators of human D1 dopamine receptor; AID 641; B-score at 10 µM; P21728; HEK293 D1, CRE-luciferase, dopamine EC30 potentiation; actives deviate in either direction; 58,000 compounds, 5.9% hits;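 active = luminescence count or its row- and column-corrected plate score outside the 99.7% band of the plate's sample wells, on either side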
CYP2C9 inhib – inhibitors of human CYP2C9 | P11712 | inhibition, % at 5 µM | CYP2C9 Supersomes, luciferin-H conversion, luminescence | 96,000 compounds, 20% hits;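 active = blocking of liver enzyme CYP2C9 beyond about 50% at 5 µM, limit read from the data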
Target sequence (P11712 whole entry, looked up): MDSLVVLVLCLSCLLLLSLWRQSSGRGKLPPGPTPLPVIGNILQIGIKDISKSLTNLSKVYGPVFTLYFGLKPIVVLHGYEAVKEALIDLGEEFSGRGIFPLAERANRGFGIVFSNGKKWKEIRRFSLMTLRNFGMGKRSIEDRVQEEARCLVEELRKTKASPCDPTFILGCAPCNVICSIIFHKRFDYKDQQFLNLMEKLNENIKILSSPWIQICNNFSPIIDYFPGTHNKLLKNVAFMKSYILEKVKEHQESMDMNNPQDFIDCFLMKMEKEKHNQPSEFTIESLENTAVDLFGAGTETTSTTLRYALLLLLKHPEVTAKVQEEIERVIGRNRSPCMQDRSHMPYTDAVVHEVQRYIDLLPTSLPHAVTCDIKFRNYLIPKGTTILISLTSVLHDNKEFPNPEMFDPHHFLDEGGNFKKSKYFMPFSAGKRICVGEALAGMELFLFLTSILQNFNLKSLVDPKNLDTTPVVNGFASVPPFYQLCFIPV
CYP2C9 activ – activators of human CYP2C9; P11712; recombinant CYP2C9, luciferin-H conversion, luminescence; stronger effect = higher value; factor 1 = untreated enzyme, 0 = blocked; activation factor at 5 µM; 96,000 compounds, 1.4% hits; AID 1024;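 active = activation factor of 2 or more for CYP2C9 at a 5 µM dose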
Each line names hits and unclear results; the compound was inactive in the other large screens. Shown are actives, neighbours in structure and some others; about 28% of the full set was active somewhere.

COc1ccc(-c2nn(-c3ccccc3)cc2C(=O)NCCCn2ccnc2)cc1	CYP2C19 inhib 96, CYP2C9 inhib 98
Cc1cc(C)cc(N2CCCn3c2nc2c3c(=O)n(CCN3CCOCC3)c(=O)n2C)c1	none
COc1cccc(OCCNc2cc(Cl)ccc2[N+](=O)[O-])c1	none (no result: D1 mod)
COC(=O)C(=O)Nc1nnc(COc2ccccc2)s1	none (no result: D1 mod)
O=C1N2CCCc3cccc(c32)C12Nc1ccccc1S2 (stereo not given)	none
CCOC(=O)CSc1nc2cc(C(=O)OC)ccc2c(=O)n1CCN1CCOCC1	CYP2C19 inhib 69 (no result: D1 mod)
CC(c1ccccc1)N1CC(C(=O)NC2CCCC2)CC1=O (stereo not given)	none
O=C(O)c1c2c(nc3ccc(S(=O)(=O)N4CCC(C(=O)N5CCCCC5)CC4)cc13)CCCC2	none
O=C(O)CCOc1ccc2c(c1)OCCO2	hDAT+cocaine -7.65
Oc1ccc(CN2CCc3ccccc3C2)c2cccnc12	none (no result: D1 mod)
CCCOn1nnnc1-c1ccccc1	none (no result: CYP2C19 activ, CYP2C19 inhib, D1 mod, CYP2C9 inhib, CYP2C9 activ)
CC(C)CC(=O)NC(NC(=S)Nc1cccc2cccnc12)C(Cl)(Cl)Cl (stereo not given)	none (no result: D1 mod)
COC(=O)c1cc2oc(C)cc2n1CC(=O)Nc1ccc(OC)c(OC)c1OC	CYP2C19 inhib 59, CYP2C9 inhib 63
CCCCCC(=O)Nc1cccc(C2=NOC3(C2)C[C@H](C(N)=O)N(C(=O)CC)C3)c1 (stereo not given in full)	none (no result: CYP2C19 activ, CYP2C19 inhib, D1 mod, CYP2C9 inhib, CYP2C9 activ)
O=C(CCSc1nnc(-c2ccco2)o1)Nc1ccc(Cl)cc1	none
CCN1CCN(C(c2cccs2)C(C)NC(=O)c2ccco2)CC1 (stereo not given)	D1 mod -1.4
Cc1ccc(NC(=O)CCSc2nnnn2-c2ccc3c(c2)OCO3)cc1C	CYP2C19 inhib 74
CC(C)(C)S(=O)(=O)c1nc2ccccc2s1	none (no result: D1 mod)
COc1ccc(C[C@H]2CN3C(=NC[C@@H]3Cc3ccc(O)cc3)N2CCNC(=O)c2ccc(C)c(Br)c2)cc1	hDAT+cocaine -2.5 (no result: CYP2C19 activ, CYP2C19 inhib, D1 mod, CYP2C9 inhib, CYP2C9 activ)
CCc1ccc(S(=O)(=O)NCc2cn3ccsc3n2)s1	none
COc1ccc(CN2CC(C(=O)NCc3cccc(OC)c3)CC2=O)cc1 (stereo not given)	none
CCc1c(C#N)c(SCCC(=O)Nc2ccc(OC)cc2)nc2c1C(=O)CC(C)(C)C2	CYP2C19 inhib 83, CYP2C9 inhib 84 (no result: D1 mod)
Cc1cccc(-c2cc(C(=O)NCCCn3ccnc3)c3ccccc3n2)c1	CYP2C19 inhib 87, CYP2C9 inhib 100 (no result: D1 mod)
O=C(Nc1ccc(F)cc1)NC1(C(=O)NCc2ccco2)CCCCC1	none
CCn1cc(C(=O)N2CCOCC2)c(=O)c2cc(S(=O)(=O)N(C)C)ccc21	none
CCOC(=O)C1CCN(C(=O)COc2ccc(Cl)cc2)CC1	none (no result: D1 mod)
COc1ccc(NC(=O)c2ccc3c(c2)S(=O)(=O)c2ccccc2C3=O)cc1	none (no result: CYP2C19 activ, CYP2C19 inhib, D1 mod, CYP2C9 inhib, CYP2C9 activ)
Cc1cc(C)nc(-n2nc(C)c3c(C(F)(F)F)cc(=O)[nH]c32)n1	CYP2C9 inhib 64.9 (no result: D1 mod)
COc1ccc(CNc2nc3c(c(=O)n(Cc4ccc(Br)cc4)c(=O)n3C)n2C)cc1	D1 mod -2.7, CYP2C9 inhib 63
CCCCNC(=O)CC1C(=O)N(Cc2ccccc2)C(C)c2nc3ccccc3n21 (stereo not given)	CYP2C19 inhib 71 (no result: D1 mod)
Cc1cc(=S)n(-c2ccccc2)n1C	none
CCC(c1nnnn1CCOC)N1CCN(c2cccc(C(F)(F)F)c2)CC1 (stereo not given)	CYP2C19 inhib 69, CYP2C9 inhib 55
COc1ccccc1N1CCN(C(=O)CSc2nnc(NC(=O)C3CC3)s2)CC1	CYP2C9 inhib 82
CCCC(=O)N(c1ccc2oc(=O)sc2c1)S(=O)(=O)c1cccs1	CYP2C19 inhib 99.2, CYP2C9 inhib 70.9 (no result: D1 mod)
COC(=O)c1cccc(NC(=O)CN2CCN(Cc3ccccc3)CC2)c1	CYP2C19 inhib 51, CYP2C9 inhib 64 (no result: D1 mod)
CC(=O)c1cccc(NC(=O)NCCS(C)=O)c1 (stereo not given)	none
COc1ccc(S(=O)(=O)N2CCC(C(=O)NCC3CCCO3)CC2)cc1 (stereo not given)	none (no result: D1 mod)
Cn1c(=O)c2c(nc(CN3CCC(C(N)=O)CC3)n2Cc2ccccc2Cl)n(C)c1=O	none
Clc1cccc(NCc2nnc(SCc3ccccc3Cl)o2)c1	none (no result: hDAT+cocaine, D1 mod)
CC(C)c1nc2n[nH]c(N)c2c2c1CSC(C)(C)C2	none (no result: D1 mod)
Cc1ccc(C2Nc3ccccc3-c3nc4ccccc4n32)o1 (stereo not given)	none (no result: CYP2C19 activ, CYP2C19 inhib, CYP2C9 inhib, CYP2C9 activ)
C=CCC(C)(NCc1ccccc1)c1ccccc1 (stereo not given)	CYP2C19 inhib 62.5 (no result: D1 mod)
CCN(CC)C(=O)Cn1c(=O)n(-c2ccccc2)c(=O)n1CC(=O)N(CC)CC	hDAT+cocaine -9.6
O=C(NCc1ccco1)c1cc(-c2ccc(F)cc2)on1	none
O=C(NCCOC(=O)c1ccc(Cl)c(S(=O)(=O)N2CCCCC2)c1)c1ccncc1	CYP2C19 inhib 89, CYP2C9 inhib 91
Cc1ccccc1CNc1ccc(C(CC(N)=O)NC(=O)c2ccc(Br)cc2)cc1[N+](=O)[O-] (stereo not given)	none (no result: CYP2C19 activ, CYP2C19 inhib, D1 mod, CYP2C9 inhib, CYP2C9 activ)
S=c1[nH]nc(-c2ccccc2)n1C1C=CCCC1 (stereo not given)	CYP2C19 inhib 68.2
CCc1ccc(CC)c(S(=O)(=O)Nc2ccc(C(=O)O)c(O)c2)c1	CYP2C9 inhib 83
COc1ccccc1CN(Cc1nc2ccccc2c(=O)[nH]1)C(=O)Nc1ccc(C)cc1	none (no result: D1 mod)
Clc1ccc(-c2n[nH]c3c2CCC3)cc1Cl	none (no result: D1 mod)
CCOC(=O)/C(C#N)=C/c1ccc(OCC(=O)Nc2ccc(OC)cc2)c(OC)c1	CYP2C9 inhib 59.4 (no result: D1 mod)
COc1ccc(C)cc1NC(=O)CSc1nnc(-c2ccccn2)n1Cc1ccco1	none
Cc1ccc(OCc2nn3c(-c4ccco4)nnc3s2)cc1	none
COc1ccc(S(=O)(=O)N(C)CC(=O)N2CCCCCC2)cc1OC	none
N#Cc1nc(COc2ccccc2)oc1N1CCC(Cc2ccccc2)CC1	CYP2C19 inhib 55, CYP2C9 inhib 87
COc1ccc(OCCCc2c(C)n[nH]c2C)cc1	CYP2C19 inhib 85, CYP2C9 inhib 69 (no result: hDAT+cocaine, D1 mod)
Cc1ccc2nc(SCCC(=O)O)cc(C)c2c1	none (no result: D1 mod)
Cc1ccccc1C(=O)NCc1ccncc1	none
CNc1nc2sc3c(c2c(=O)n1C)CC(C)(C)SC3	CYP2C19 inhib 73, CYP2C9 inhib 56
COc1cccc(C2C(C(=O)OC(C)C)=C(C)Nc3ncnn32)c1 (stereo not given)	none
CCOC(=O)CNC(=O)CSc1nnnn1-c1ccc(C)c(C)c1	CYP2C9 activ 2.6
COC(=O)C1=C(C)N2C(=O)CSC2=NC1c1ccc2c(c1)OCO2 (stereo not given)	CYP2C19 inhib 65, CYP2C9 inhib 50 (no result: hDAT+cocaine)
O=C1CCCCCC1C1(O)C(=O)Nc2ccccc21 (stereo not given)	none
CCN(c1ccccc1)S(=O)(=O)c1ccc(N)c(OC)c1	CYP2C19 inhib 62.3, CYP2C9 activ 2.8 (no result: hDAT+cocaine, D1 mod)
N#CCc1c(C#N)c(N)nc(N2CCN(Cc3ccc4c(c3)OCO4)CC2)c1C#N	CYP2C9 inhib 54.1 (no result: hDAT+cocaine, D1 mod)
COc1ccc(CC(=O)Nc2cccc(-c3csc(C)n3)c2)cc1	CYP2C19 inhib 68.6, CYP2C9 inhib 59.6 (no result: D1 mod)
